Test results: the supplement of paper PMC10981050
Several values for one entry are separate records, joined by “and”; a condition that tells them apart may be missing. Identical values can stand only once. Counter-ions that a name gives are not always drawn.

Assays:
Experiment in all cases: cell viability relative to vehicle control; higher = less cytotoxic
Conditions in all cases: 10 µM
[1] = test system: K562
In short: (§1)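 Screening covered the Selleck bioactive, kinase and epigenetic probe libraries, less identity-inconsistent compounds, on CRISPR-edited mutant clones and isogenic wild-type clones of four leukaemia lines. Cells, at 2000 per well in 50 µL medium, received a single 10 µM acoustically dispensed dose. After 48 h the supernatant was removed and CellTiter-Glo luminescence was read. Viability was analysed in Genedata Screener as percent of the on-plate vehicle control.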

[2] = test system: MARIMO
In short: as §1

[3] = test system: MOLM14
In short: as §1

[4] = test system: OCI-AML2
In short: as §1

SMILES | cell viability ([1]; SRSF2 genotype: SRSF2 P95H/wt) | cell viability ([1]; SRSF2 genotype: SRSF2 wt/wt) [%] | cell viability ([2]; SRSF2 genotype: SRSF2 P95H/wt) [%] | cell viability ([2]; SRSF2 genotype: SRSF2 wt/wt) [%] | cell viability ([3]; SRSF2 genotype: SRSF2 P95H/wt) [%] | cell viability ([3]; SRSF2 genotype: SRSF2 wt/wt) [%] | cell viability ([4]; SRSF2 genotype: P95H/wt) [%] | cell viability ([4]; SRSF2 genotype: wt/wt) [%]
C[C@@]1(C(=O)Nc2ccc(F)nc2)CCCN1c1nc(Nc2cc(C3CC3)n[nH]2)c2cccn2n1 | 61.4% and 72.2% | 63.7 | 38.7 | 33.2 | 7.43 | 9.62 | 7.63 | 19.3
C=CC(=O)N1C[C@H](Nc2ncnc3[nH]ccc23)CC[C@@H]1C | 96.3% and 105% | 102 | 94.5 | 97.7 | 81.1 | 93.8 | 86.8 | 91.6
OC[C@@H](O)CN1CCN(c2ccccc2)CC1 [Levodropropizine] | 90.9% and 91% | 83.9 | 85.1 | 96.5 | 92.5 | 91.6 | 94.5 | 96
CC(C)(C#N)c1cc(Cn2cncn2)cc(C(C)(C)C#N)c1 [Anastrozole] | 102% and 109% | 107 | 97.4 | 105 | 103 | 99.1 | 93.5 | 95.3
CC[C@H]1OC(=O)[C@H](C)[C@@H](O[C@H]2C[C@@](C)(OC)[C@@H](O)[C@H](C)O2)[C@H](C)[C@@H](O[C@@H]2O[C@H](C)C[C@H](N(C)C)[C@H]2O)[C@](C)(O)C[C@@H](C)CN[C@H](C)[C@@H](O)[C@]1(C)O [Azathramycin] | 104% and 112% | 115 | 107 | 104 | 109 | 108 | 111 | 97.8
Nc1ccccc1NC(=O)c1ccc(CNC(=O)OCc2cccnc2)cc1 [Entinostat (MS-275, SNDX-275)] | 9.53% and 33.8% | 26.6 | 22.1 | 25.4 | 1.22 | 1.1 | 0.59 | 4.33
COc1cc([C@@H]2Oc3cc([C@H]4Oc5cc(O)cc(O)c5C(=O)[C@@H]4O)ccc3O[C@H]2CO)ccc1O [Silymarin (Silybin B)] | 106% and 94.4% | 95.6 | 99.6 | 108 | 105 | 102 | 106 | 114
O=C1NCCc2[nH]c(-c3ccncc3)cc21 | 50.4% and 42% | 63.5 | 12.7 | 7.5 | 1.91 | 0.86 | 4.1 | 14.9
O=C(O)c1cc(/N=N/c2ccc(S(=O)(=O)Nc3ccccn3)cc2)ccc1O [Sulfasalazine (Azulfidine)] | 99% and 96.4% | 94.4 | 96.3 | 101 | 93.7 | 98.9 | 96.4 | 103
C[C@@H]1CC(=O)c2c(ccc3c2C(=O)c2cccc(O)c2C3=O)C1 | 77.9% and 93.8% | 94.6 | 67.6 | 57.6 | 53.9 | 68.5 | 43.4 | 43.6
CC(=O)OCC1=C(C(=O)O)N2C(=O)C(NC(=O)CSC(=NC(C)C)NC(C)C)C2SC1 (centres undefined) [Cefathiamidine] | 103% and 98.2% | 103 | 103 | 110 | 96.1 | 104 | 102 | 113
COc1ccc(O)cc1 [Mequinol] | 103% and 95.3% | 106 | 91.1 | 100 | 95.6 | 96.9 | 90.4 | 103
CCNc1nc(Nc2cc(F)c(C(=O)N3CCOCC3)cc2OC)ncc1C(F)(F)F | 102% and 98.9% | 99.2 | 93.3 | 109 | 90 | 103 | 87.8 | 93.7
CCNC(=O)c1noc(-c2cc(Cl)c(O)cc2O)c1-c1ccc(OC)cc1 | 20.7% and 32.8% | 25.5 | 31.9 | 25.1 | 2.02 | 2.25 | 16.2 | 20.2
CC[C@]1(O)C[C@H]2CN(CCc3c([nH]c4ccccc34)[C@@](C(=O)OC)(c3cc4c(cc3OC)N(C=O)[C@H]3[C@@](O)(C(=O)OC)[C@H](OC(C)=O)[C@]5(CC)C=CCN6CC[C@]43[C@@H]65)C2)C1 [Vincristine Sulfate] | 13.6% and 37% | 35.8 | 6.92 | 9.68 | 0.94 | 1.22 | 5.06 | 9.32
CC(=O)c1ccc(NN=C(C(N)=O)C2=NC(C)(C)Cc3ccccc32)cc1 | 79.9% and 87.9% | 86.9 | 56.1 | 58.1 | 15 | 14.7 | 30.5 | 40.5
CC(/C=C/C=C(\C)C(=O)O[C@@H]1O[C@H](CO[C@@H]2O[C@H](CO)[C@@H](O)[C@H](O)[C@H]2O)[C@@H](O)[C@H](O)[C@H]1O)=C\C=C\C=C(C)\C=C\C=C(/C)C(=O)O[C@@H]1O[C@H](CO[C@@H]2O[C@H](CO)[C@@H](O)[C@H](O)[C@H]2O)[C@@H](O)[C@H](O)[C@H]1O [Crocin] | 101% and 100% | 99.8 | 95.6 | 100 | 95.2 | 102 | 107 | 102
COC(=O)/C=C/C(=O)OC [Dimethyl Fumarate] | 101% and 108% | 94.7 | 103 | 95.6 | 102 | 99.5 | 111 | 110
Cc1ccc(C(=O)Nc2cccc(C(F)(F)F)c2)cc1Nc1nc(-c2cccnc2)nc2c1cnn2C | 65.9% and 77.9% | 64.2 | 46.1 | 60.5 | 91 | 110 | 87 | 82.7

SMILES | cell viability ([1]; SRSF2 genotype: SRSF2 P95H/wt) | cell viability ([1]; SRSF2 genotype: SRSF2 wt/wt) [%] | cell viability ([2]; SRSF2 genotype: SRSF2 P95H/wt) [%] | cell viability ([2]; SRSF2 genotype: SRSF2 wt/wt) [%] | cell viability ([3]; SRSF2 genotype: SRSF2 P95H/wt) [%] | cell viability ([3]; SRSF2 genotype: SRSF2 wt/wt) [%] | cell viability ([4]; SRSF2 genotype: P95H/wt) [%] | cell viability ([4]; SRSF2 genotype: wt/wt) [%]
CC[C@@H](N)CNc1ccnc(-c2cc(-c3cnn(C)c3)ccc2O)n1 | 5.05% and 8.35% | 7.08 | 2.69 | 1.1 | 0.8 | 0.44 | 1.45 | 10.8
Cc1cn([C@@H]2C[C@@H](O)[C@H](CO)O2)c(=O)[nH]c1=O [Telbivudine (Sebivo, Tyzeka)] | 96.7% and 104% | 101 | 105 | 102 | 99.2 | 108 | 113 | 102
C[C@H](NC(=O)c1c(N)nn2cccnc12)c1cc2cccc(C#Cc3cnn(C)c3)c2c(=O)n1-c1ccccc1 | 88.3% and 88.5% | 94.3 | 71 | 63.4 | 54.3 | 57.1 | 32.2 | 41.6
C[C@@H]1Cc2c([nH]c3ccccc23)[C@@H](c2c(F)cc(/C=C/C(=O)O)cc2F)N1CC(C)(C)F | 106% and 105% | 108 | 107 | 104 | 101 | 97.4 | 117 | 107
O=C(NCC1(c2nc(-c3ccccc3)cs2)CCOCC1)c1cccc(-c2noc(C(F)(F)F)n2)c1 | 82.1% and 90.7% | 86.5 | 86.5 | 85.5 | 87.9 | 97.8 | 75.7 | 79.3
O=C1NC(=O)/C(=C/c2ccc3c(c2)OC(F)(F)O3)S1 | 103% and 97.1% | 98.1 | 101 | 99.8 | 96.9 | 101 | 95.3 | 103
CS(=O)(=O)OCCCCOS(C)(=O)=O [Busulfan (Myleran, Busulfex)] | 103% and 108% | 98.6 | 99.6 | 107 | 102 | 106 | 88.6 | 102
CC(=O)Nc1nc2c(Oc3cc(-c4ccc(C(F)(F)F)cc4)ncn3)cccc2s1 | 99.6% and 93% | 88 | 93.3 | 103 | 95.9 | 97.7 | 90.6 | 88.9
Cc1cc(=O)n(-c2ccccc2)n1C [Antipyrine] | 97.8% and 87.7% | 82.7 | 86.2 | 95.4 | 88.1 | 87.4 | 84.8 | 93.4
O=C(CCNC(=O)c1ccc(OC(F)(F)F)cc1)N[C@@H]1CCCc2ccccc21 | 105% and 110% | 91.3 | 96 | 105 | 93.7 | 94.6 | 93.8 | 106
O=c1c2ccccc2nc2n1CCc1c-2[nH]c2ccccc12 [Rutaecarpine (Rutecarpine)] | 103% | 103 | 98.5 | 106 | 101 | 103 | 95.5 | 104
CC1CCC2(O)C(C)(C)C3CCC2(C)C1C3 (centres undefined) [Patchouli alcohol] | 92.3% and 85.5% | 89.2 | 89.5 | 102 | 91.1 | 89.5 | 80.6 | 93
CC#CCn1c(N2CCC[C@@H](N)C2)nc2c1c(=O)n(Cc1nc(C)c3ccccc3n1)c(=O)n2C [Linagliptin (BI-1356)] | 99% and 103% | 103 | 98 | 97 | 101 | 106 | 110 | 93.6
NC(=O)c1cc(F)cc2c1C(=O)N(C1CCN(C3CCC(F)(F)CC3)CC1)C2 | 97.3% and 103% | 95.7 | 96.4 | 106 | 82.6 | 97.3 | 87.5 | 96.1
CCC(C)SSc1ncc[nH]1 (centres undefined) | 14.2% and 15.1% | 11.6 | 6.03 | 4.97 | 1.56 | 3.76 | 4.83 | 3.63
COCCNCc1ccc(-c2cc3nccc(Oc4ccc(NC(=O)C5(C(=O)Nc6ccc(F)cc6)CC5)cc4F)c3s2)nc1 [Sitravatinib (MGCD516)] | 14.2% and 25.4% | 10.6 | 67.2 | 78.5 | 5.4 | 8.33 | 14.1 | 27.3
C=CC(=O)N1CC(=Cc2ccc([N+](=O)[O-])cc2)C(=O)C(=Cc2ccc([N+](=O)[O-])cc2)C1 | 15.9% and 2.27% | 9.63 | 3.16 | 1.15 | 0.72 | 0.74 | 2.08 | 1.27
Cc1cc(O)c2c(c1)C(=O)c1cccc(O)c1C2=O [Chrysophanic acid (Chrysophanol)] | 100% and 95.6% | 100 | 96.9 | 95.8 | 114 | 106 | 89.2 | 83
CC1=CC(=O)NS(=O)(=O)O1 [Acesulfame Potassium] | 96.3% and 96.7% | 96.3 | 98.1 | 94.4 | 98.9 | 97.8 | 89.1 | 105
